A selection: hits, their analogues and other compounds. The true share with any hit is near 5.2%.
EphB4 ephrin blk = EphB4-ephrin-B2 interaction antagonists, primary screen, biochemical, TNYL-RAW peptide probe, fluorescence polarization; EphB4 LBD / TNYL-RAW-Alexa532 peptide; hit rate 0.15% among 97,000; AID 720, 2007; inhibition, % at 7 µM; Ephrin type-B receptor 4 (Homo sapiens), P54760;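 active means inhibition above the screen-wide mean inhibition plus 3 SD, cut at about 15% in these data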;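 further: 0% = DMSO wells and 100% = excess unlabeled TNYL-RAW peptide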
Target sequence (P54760 whole entry, looked up, the tested form may be a part): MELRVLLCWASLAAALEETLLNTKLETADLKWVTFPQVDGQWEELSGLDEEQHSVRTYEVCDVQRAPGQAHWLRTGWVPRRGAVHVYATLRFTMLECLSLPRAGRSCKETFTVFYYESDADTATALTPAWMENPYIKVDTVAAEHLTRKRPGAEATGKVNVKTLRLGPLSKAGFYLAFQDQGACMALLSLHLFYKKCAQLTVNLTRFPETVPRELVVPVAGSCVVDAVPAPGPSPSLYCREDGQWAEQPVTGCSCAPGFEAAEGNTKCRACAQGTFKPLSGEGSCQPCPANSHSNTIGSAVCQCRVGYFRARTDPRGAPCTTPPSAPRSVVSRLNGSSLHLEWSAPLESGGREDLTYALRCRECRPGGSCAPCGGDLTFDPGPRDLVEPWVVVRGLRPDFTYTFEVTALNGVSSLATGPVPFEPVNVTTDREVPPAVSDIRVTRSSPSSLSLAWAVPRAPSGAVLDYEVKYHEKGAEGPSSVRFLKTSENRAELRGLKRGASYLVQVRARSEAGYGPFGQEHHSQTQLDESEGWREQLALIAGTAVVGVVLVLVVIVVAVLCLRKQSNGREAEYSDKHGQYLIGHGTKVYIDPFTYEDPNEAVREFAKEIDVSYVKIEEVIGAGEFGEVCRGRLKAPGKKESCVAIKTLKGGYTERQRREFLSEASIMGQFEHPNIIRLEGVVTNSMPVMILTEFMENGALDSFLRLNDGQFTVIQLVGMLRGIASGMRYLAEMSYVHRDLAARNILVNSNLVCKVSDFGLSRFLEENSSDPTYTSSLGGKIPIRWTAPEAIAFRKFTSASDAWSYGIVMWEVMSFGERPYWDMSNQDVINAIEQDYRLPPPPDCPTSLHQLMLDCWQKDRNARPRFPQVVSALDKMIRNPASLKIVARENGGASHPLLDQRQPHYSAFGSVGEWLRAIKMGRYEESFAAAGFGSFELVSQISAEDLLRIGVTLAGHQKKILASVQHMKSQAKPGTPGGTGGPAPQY
PostGolgi yeast = phenotypic screen on post-Golgi transport, primary screen; post-Golgi transport phenotypic cell assay; inhibition, % at 10 µM; hit rate 0.9% among 98,000; AID 739, 2007;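 further: yeast cells grown in 1536-well plates; yeast grown about 18 h at 30C before absorbance read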
Candida biofilm = clotrimazole potentiators killing Candida biofilms, primary screen, with clotrimazole, Alamar Blue; inhibition, % at 6 µM; hit rate 0.14% among 85,000; AID 834, 2007; C. albicans biofilm + clotrimazole;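 active means inhibition above 20%; inactive means inhibition below 20%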;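 further: preformed 24 hr biofilms exposed to compound for 48 hr; 0% = biofilm without compound and 100% = blank killed by clotrimazole plus chlorhexidine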
PostGolgi ctrl = growth inhibition of yeast control strain, primary screen, counter-screen for post-Golgi transport modulator project | efflux-deficient yeast background strain, growth absorbance A615, 16 h | inhibition, % at 10 µM | hit rate 5% among 98,000 | AID 738, 2007
* marks the source's active call; other numbers are inactive results. Unless noted, no stated cut-off is given here; in the data, active means inhibition above about 30%; inactive means the rest.

Screening Cc1cc(C)nc(SCC(=O)Nc2ccc(Br)cn2)n1 returned EphB4 ephrin blk 3.2, PostGolgi yeast 2.4, Candida biofilm -1.9 and PostGolgi ctrl 2.8.
Oc1ccc(/C=C/c2nc(-c3ccccc3O)n(-c3ccccc3)n2)cc1 was read as EphB4 ephrin blk -3.4, PostGolgi yeast 6.6 and PostGolgi ctrl 38.0*.
COc1cccc(CNn2c(-c3cccc(C)c3)nc3ccccc3c2=O)c1 was read as EphB4 ephrin blk -5.3, PostGolgi yeast 3.7, Candida biofilm -5.7 and PostGolgi ctrl 35.6*.
Screening Cc1cc(-c2nnc3n2N=C(C(C)(C)C)CS3)n[nH]1 returned EphB4 ephrin blk -3.5, PostGolgi yeast -0.9, Candida biofilm 8.4 and PostGolgi ctrl 34.0*.
Screening CCOC(=O)CCS(=O)(=O)c1nc(-c2ccccc2)cc(C(F)(F)F)n1 returned EphB4 ephrin blk 3.6, PostGolgi yeast -6.4, Candida biofilm -0.8 and PostGolgi ctrl 73.5*.
`c1ccc(C2(CNc3ccccn3)CCCC2)cc1` gave EphB4 ephrin blk 2.5, PostGolgi yeast -1.3, Candida biofilm -4.8 and PostGolgi ctrl 10.3.
O=C(N/N=C/c1c[nH]c2ccccc12)c1cc(-c2ccc(-c3ccccc3)cc2)n[nH]1 was read as EphB4 ephrin blk -3.2, PostGolgi yeast -15.8 and PostGolgi ctrl 4.6.
`Cc1nc2sc3c(c2c(=O)[nH]1)CCC3` gave PostGolgi yeast -0.8, Candida biofilm 6.1 and PostGolgi ctrl -8.8.
Screening CCNc1nc(NCC)nc(N/N=C/c2ccc([N+](=O)[O-])o2)n1 returned EphB4 ephrin blk 3.2, PostGolgi yeast 3.9 and PostGolgi ctrl 7.7.
`Cc1cc(NC(=O)CSc2ncn(-c3ccccc3)n2)no1` gave EphB4 ephrin blk -6.1, PostGolgi yeast 7.7, Candida biofilm -1.6 and PostGolgi ctrl 33.2*.
Cc1ccc(C2=NN3C(C(=O)c4ccccc4)Oc4ccccc4C3C2)cc1 (stereo not drawn) was read as EphB4 ephrin blk 3.7, PostGolgi yeast 11.6 and PostGolgi ctrl 50.2*.
`Cc1sc(NC(=O)C2CCCCC2C(=O)O)c(C(N)=O)c1-c1ccc(C(C)(C)C)cc1` (stereo not drawn) gave EphB4 ephrin blk -2.8, PostGolgi yeast 7.9 and PostGolgi ctrl 30.5*.
For c1ccc2c(c1)OCC(c1csc3ncnc(N4CCCC4)c13)O2 (stereo not drawn) the results were EphB4 ephrin blk -1.3, PostGolgi yeast 19.5, Candida biofilm 4.0 and PostGolgi ctrl 20.5.
For CCOC(=O)N1CCC(Nc2c(NCCCOC)c(=O)c2=O)CC1 the results were EphB4 ephrin blk -2.2, PostGolgi yeast 9.4, Candida biofilm 0.6 and PostGolgi ctrl 47.4*.
CC1CCCCN1C(=O)CSc1nnc(-c2ccc(Cl)s2)o1 (stereo not drawn) was read as EphB4 ephrin blk 1.2, PostGolgi yeast 0.2 and PostGolgi ctrl 6.6.
For C=CCNC(=O)c1onc(CSc2cccc(OC)c2)c1C(=O)O the results were EphB4 ephrin blk -2.5, PostGolgi yeast -2.4 and PostGolgi ctrl 6.8.
Screening CO/N=C(/CS(=O)(=O)Cc1ccccc1Cl)c1ccc(Cl)cc1Cl returned EphB4 ephrin blk 10.8, PostGolgi yeast -1.2 and PostGolgi ctrl 32.8*.
CCN(CC(=O)Nc1ccc2c(c1)OCO2)Cc1nc2ccccc2c(=O)[nH]1 was read as PostGolgi yeast -7.6, Candida biofilm -0.3 and PostGolgi ctrl 31.4*.
`N#Cc1c(NC(=O)c2ccncc2)sc2c1CCC2` gave EphB4 ephrin blk 1.6, PostGolgi yeast 2.1, Candida biofilm 3.9 and PostGolgi ctrl 30.5*.
O=[N+]([O-])c1ccc(N2N=C(c3ccco3)CC2c2ccccc2)cc1 (stereo not drawn) was read as EphB4 ephrin blk -3.1, PostGolgi yeast 3.4 and PostGolgi ctrl 31.2*.
Screening CCn1c(SCC(=O)Nc2nc3ccccc3s2)nc2c(c1=O)SC(C)C2 (stereo not drawn) returned EphB4 ephrin blk 1.2, PostGolgi yeast -14.5, Candida biofilm 6.4 and PostGolgi ctrl 51.1*.
CCOc1ccccc1C(=O)N1CCCCC1C (stereo not drawn) was read as EphB4 ephrin blk -7.2, PostGolgi yeast -5.2, Candida biofilm 9.5 and PostGolgi ctrl 2.4.
`Cc1cc(NC(=O)CSc2ncccn2)no1` gave EphB4 ephrin blk -5.0 and Candida biofilm 2.3.
Screening O=S(=O)(c1ccccc1Cl)N1CCCC1c1nc(-c2cccc(Cl)c2)no1 (stereo not drawn) returned EphB4 ephrin blk -2.2, PostGolgi yeast -7.9 and PostGolgi ctrl 21.0.
For CCC(=O)Nc1ccc(/C(C)=N\NS(=O)(=O)c2ccc(C)cc2)cc1 the results were EphB4 ephrin blk 2.7, PostGolgi yeast 1.7 and PostGolgi ctrl 12.1.
O=C(NC12CC3CC(CC(C3)C1)C2)N1CCC(O)(c2ccc3c(c2)OCO3)CC1 was read as EphB4 ephrin blk -7.5, PostGolgi yeast 2.7, Candida biofilm 6.3 and PostGolgi ctrl 9.6.
`O=c1[nH]c2ccccc2n1CCC1CCCCC1` gave EphB4 ephrin blk -0.3, PostGolgi yeast 1.1, Candida biofilm 1.1 and PostGolgi ctrl 49.5*.
`C=C(C)COc1ccc(-c2[nH]ncc2-c2ccccc2OC)c(O)c1` gave EphB4 ephrin blk -1.3, PostGolgi yeast 54.1*, Candida biofilm 9.6 and PostGolgi ctrl 51.8*.
`CC(C)c1nnc(SCC(=O)NCc2ccco2)n1C` gave EphB4 ephrin blk 1.4, PostGolgi yeast -8.0, Candida biofilm 6.7 and PostGolgi ctrl 16.6.
For Cc1cc(Nc2nc3ccccc3nc2Cl)n(-c2ccc([N+](=O)[O-])cc2)n1 the results were EphB4 ephrin blk 1.7, PostGolgi yeast 1.4, Candida biofilm -2.3 and PostGolgi ctrl 32.0*.
`N#CC1=C(N)c2ccccc2CC12CCCCC2` gave EphB4 ephrin blk -1.1, PostGolgi yeast 1.1, Candida biofilm 3.6 and PostGolgi ctrl 38.9*.
For CCn1c(SCC(=O)OC)nnc1C1CCCCC1 the results were EphB4 ephrin blk -1.3, PostGolgi yeast 5.7, Candida biofilm 5.3 and PostGolgi ctrl 18.1.
Screening Cc1csc(SCC(=O)Nc2ncc(Cl)c(C)c2Cl)n1 returned EphB4 ephrin blk 3.1, PostGolgi yeast 5.1, Candida biofilm -0.1 and PostGolgi ctrl -2.9.
For Cc1cc(NC(c2cccnc2)c2c(C)[nH]c3ccccc23)no1 (stereo not drawn) the results were PostGolgi yeast -8.7, Candida biofilm 27.4* and PostGolgi ctrl -0.9.
For O=S(=O)(Nc1ccc(Cc2ccncc2)cc1)c1cccs1 the results were EphB4 ephrin blk -5.4, PostGolgi yeast -2.2 and PostGolgi ctrl 9.4.
`Cn1c(SCC(=O)N2c3ccccc3Sc3ccc(Cl)cc32)nnc1-c1ccco1` gave PostGolgi yeast 53.3* and PostGolgi ctrl 59.6*.

Assay outcomes: PubChem BioAssay, several laboratories
